Drawing on PubChem BioAssay AID602340 (Broad Institute, 2012), this text covers rescue of ATP level for 79 compounds.

Structures are written as SMILES. About 2,600 (0.79%) of roughly 330,000 compounds were called active. What follows is part of a selection rich in actives, with near analogues and random picks from the rest. A number with no mark means an inactive call.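 How the source made its calls: active means mean ATP rescue above about 67%, or every replicate alone reaching that limit (limit read from the data, passing the limit was not always enough); inconclusive means no clear call, values can overlap the other calls; inactive means mean under the limit and some replicate under it.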

A short description of the test: protection of differentiated C2C12 cells from simvastatin – single point, plate reader, primary screen (AID 602340).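 Further: myotubes were challenged with 10 µM simvastatin during compound exposure.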 Conditions: C2C12 myotubes + simvastatin, ATP luminescence, 48 h; at 7.49 µM; hits give high values; scaled: DMSO 0, geranylgeraniol control 100.
Take `C[C@@H]1CN([C@@H](C)CO)C(=O)Cc2cc(NC(=O)CCN3CCOCC3)ccc2O[C@H]1CN(C)S(=O)(=O)c1ccccc1`: the rescue of ATP level is -6.12%.

Consider `C[C@@H]1CN([C@H](C)CO)C(=O)c2cc(C#CC3CC3)cnc2O[C@@H]1CN(C)Cc1cccc(C(=O)O)c1`, for which the rescue of ATP level is -0.6%.

In the case of `CCCNC(=O)[C@@H]1[C@@H](CO)[C@@H]2Cn3c(ccc(-c4ccccc4F)c3=O)[C@H]1N2CC1CC1`, the rescue of ATP level was -5.23%.

As for `O=C(C[C@H]1C=C[C@@H](NC(=O)C2CCOCC2)[C@@H](CO)O1)NCC1CCCCC1`, the rescue of ATP level is -2.92%.

Regarding `O=C(O)CC(Cn1cnnn1)c1ccccc1` (centres undefined), the rescue of ATP level was 7.4%.

For the compound `COCCN1C(=O)N[C@@H](c2ccccc2)C(C(=O)OC)=C1C`, the rescue of ATP level is -10.8%.

Regarding `COc1cccc(C(=O)Nc2ccc3c(c2)C(=O)N(C)[C@@H]2CC[C@@H](CC(=O)NCCCN4CCOCC4)O[C@@H]2CO3)c1`, the rescue of ATP level is 8.62%.

Turning to `COc1ccccc1CNC(=O)COC(=O)c1sc(C)nc1C`, the rescue of ATP level was -4.29%.

For `CCCOc1ccc(Cn2c(O)cc(=O)[nH]c2=O)cc1`, the rescue of ATP level was 2.27%.

Turning to `C[C@@H]1CCCCO[C@H](CN(C)S(=O)(=O)c2cn(C)cn2)[C@H](C)CN([C@@H](C)CO)C(=O)c2cc(NC(=O)Nc3ccc(C(F)(F)F)cc3)ccc2O1`, the rescue of ATP level is 0.993%.

Take `O=C(c1cccnc1)N1CC[C@@H]2[C@@H](CO)Nc3ccc(-c4ccccc4)cc3[C@@H]21`: the rescue of ATP level is 2.73%.

Take `O=C(O)C1CC=C(Cl)CC1C(=O)NCc1ccccc1` (centres undefined): the rescue of ATP level is -8.07%.

As for `C[C@H](CO)N1C[C@H](C)[C@H](CN(C)Cc2ccncc2)Oc2ccc(NS(=O)(=O)c3cn(C)cn3)cc2C1=O`, the rescue of ATP level was -11.2%.

For `CC1(C)Cc2c(C#N)c(SCc3nc4ccccc4[nH]3)nc(N3CCOCC3)c2CO1`, the rescue of ATP level is -43.7%.

`COCC(=O)Nc1ccc2c(c1)C(=O)N(C)[C@H]1CC[C@@H](CC(=O)Nc3cn(C)nc3C)O[C@@H]1CO2`: the rescue of ATP level is -1.7%.

As for `C[C@H]1CCCCO[C@@H](CN(C)C(=O)Nc2cccc3ccccc23)[C@@H](C)CN([C@@H](C)CO)C(=O)c2cc(NS(=O)(=O)c3ccc(Cl)cc3)ccc2O1`, the rescue of ATP level was 125% (active).

With `CCn1c(SCCC(C)C)nnc1-c1c[nH]c2ccccc12`, the rescue of ATP level is -7.75%.

`CCCNC(=O)N1[C@@H]2CN(C)c3ccccc3[C@@H]2[C@@H]1CO`: the rescue of ATP level was 9.21%.

In the case of `C[C@H]1CN([C@@H](C)CO)C(=O)c2cccc(NC(=O)Nc3ccc(C(F)(F)F)cc3)c2O[C@H]1CN(C)CC1CCCCC1`, the rescue of ATP level is 88.7% (active).

For `O=C(NCC[C@H]1CC[C@@H](NC(=O)C2CCCCC2)[C@@H](CO)O1)c1ccc(F)cc1`, the rescue of ATP level was 10.2%.

Take `COCC(=O)N[C@H]1C=C[C@H](CC(=O)N2CCCCC2)O[C@H]1CO`: the rescue of ATP level is 6.62%.

`CCS(=O)(=O)Nc1ccc2c(c1)C(=O)N(C)[C@H]1CC[C@H](CC(=O)NCc3ccccc3F)O[C@H]1CO2`: the rescue of ATP level is -3.79%.

As for `CCn1nnnc1SCC(=O)c1ccc(C)cc1C`, the rescue of ATP level is 122% (active).

`C[C@@H]1CCCCO[C@@H](CN(C)Cc2ccc3c(c2)OCO3)[C@H](C)CN([C@@H](C)CO)C(=O)c2cc(NS(C)(=O)=O)ccc2O1`: the rescue of ATP level was -0.957%.

Take `C[C@@H]1CCCCO[C@@H](CN(C)S(C)(=O)=O)[C@@H](C)CN([C@@H](C)CO)C(=O)c2cc(NS(=O)(=O)c3ccc(Cl)cc3)ccc2O1`: the rescue of ATP level is 7.9%.

For the compound `COc1ccc(NCCc2ccccn2)cc1`, the rescue of ATP level was -1.75%.

On to `CCOC(=O)c1c(NC(=O)CSc2cn(CC)c3ccccc23)sc2c1CCC2`, for which the rescue of ATP level was 15.7%.

For `Cc1cccc2c(=O)n3c(nc12)CCCCC3`, the rescue of ATP level was 66.7% (active).

On to `CCC(=O)N(C)C[C@H]1[C@H](c2ccc(C3=CCCCC3)cc2)[C@@H](CO)N1C(C)=O`, for which the rescue of ATP level is 16.5%.

`COc1cccc(C(=O)Nc2ccc3c(c2)C(=O)N(C)[C@@H]2CC[C@H](CC(=O)NCC4CC4)O[C@@H]2CO3)c1`: the rescue of ATP level was 4.48%.

For `CCC(=O)Nc1ccc2c(c1)OC[C@H](C)N(CC1CCCCC1)C[C@@H](C)[C@H](OC)CN(C)C2=O`, the rescue of ATP level was 13.2%.

For `CCc1nc2ccccc2n(CCOCCOCCn2c(=O)c(CC)nc3ccccc32)c1=O`, the rescue of ATP level was 114% (active).

As to `C[C@H]1CN([C@@H](C)CO)C(=O)c2cccc(NC(=O)Nc3ccc(C(F)(F)F)cc3)c2O[C@@H]1CN(C)Cc1ccccc1`, the rescue of ATP level is -12.1%.

Consider `CCOc1ccccc1C(=O)NC1CC2CCCC(C1)N2Cc1ccccc1` (centres undefined), for which the rescue of ATP level was 97.4% (active).

On to `COc1ccc(/C(C)=N/NC(=O)c2ccc3nc[nH]c3c2)cc1`, for which the rescue of ATP level is -52.1%.

As to `COc1cc(=O)[nH]c(=O)n1C(=O)Cc1ccccc1`, the rescue of ATP level is 89.8% (active).

Regarding `C/C(=N/NC(=O)c1cc(Cl)ccc1O)C12CC3CC(CC(C3)C1)C2`, the rescue of ATP level was 173% (active).

On to `Cc1noc(C)c1NC(=O)Nc1ccc2c(c1)CC(=O)N([C@@H](C)CO)C[C@H](C)[C@H](CN(C)S(=O)(=O)c1c(C)noc1C)O2`, for which the rescue of ATP level is -4.37%.

On to `Cc1ccc(-c2csc(NC(=O)c3cccs3)n2)cc1`, for which the rescue of ATP level was 112% (active).

As for `O=C(NCc1ccco1)c1cc2sccc2n1Cc1ccc(F)cc1`, the rescue of ATP level is 160% (active).

As to `CN(CC(=O)NC1CCCCC1)S(=O)(=O)c1cccc2cccnc12`, the rescue of ATP level was -5.41%.

For the compound `CCCC(=O)Nc1ccc2c(c1)C(=O)N(C)C[C@@H](OC)[C@@H](C)CN(Cc1cncnc1)[C@@H](C)CO2`, the rescue of ATP level was -0.178%.

`CC(C)NC(=O)N1[C@H](CO)[C@@H]2c3ccccc3N(C(=O)c3ccccc3F)C[C@@H]21`: the rescue of ATP level is 6.22%.

Regarding `CO[C@@H]1CN(C)C(=O)c2cc(NC(=O)NC(C)C)ccc2OC[C@@H](C)N(CC2CC2)C[C@@H]1C`, the rescue of ATP level was 3.47%.

For the compound `Cc1ccc(C2=NN(C(=O)CSc3nc(N)cc(N)n3)C(c3ccco3)C2)cc1` (centres undefined), the rescue of ATP level is 159% (active).

On to `CCOc1ccc(C(CC(=O)O)n2cnnn2)cc1OC` (centres undefined), for which the rescue of ATP level was 5.44%.

Take `COc1ccc(NC(=O)Nc2ccc3c(c2)C(=O)N([C@@H](C)CO)C[C@H](C)[C@H](CN(C)C(=O)Nc2ccccc2)OCCCC[C@@H](C)O3)cc1`: the rescue of ATP level is 0.523%.

Regarding `COc1ccccc1-c1cnc2c(c1)C(=O)N([C@H](C)CO)C[C@@H](C)[C@@H](CN(C)Cc1ccncc1)O2`, the rescue of ATP level was 41.2%.

As to `C[C@H](CO)N1C[C@H](C)[C@@H](CN(C)Cc2ccc(Cl)c(Cl)c2)Oc2ccc(NC(=O)Cn3cnnn3)cc2CC1=O`, the rescue of ATP level was 88.7% (active).

As for `C[C@@H]1CN([C@@H](C)CO)C(=O)Cc2cc(NS(=O)(=O)c3cccs3)ccc2O[C@@H]1CN(C)S(=O)(=O)c1ccc(F)cc1`, the rescue of ATP level is -10.2%.

With `COc1ccc(C(O)c2nc(-c3ccc4c(c3)OCO4)cs2)cc1` (centres undefined), the rescue of ATP level is 87.4% (active).

With `COc1ccccc1-c1cn(CC[C@H]2CC[C@@H](NC(=O)Cc3ccccn3)[C@@H](CO)O2)nn1`, the rescue of ATP level is 5.82%.

Regarding `CCCN1[C@H](C(=O)N[C@H](C)c2ccccc2)[C@@H](CO)[C@@H]2Cn3c(ccc(-c4cccc(F)c4)c3=O)[C@@H]21`, the rescue of ATP level is 25.4%.

As for `O=C(N[C@H]1C=C[C@@H](CC(=O)N2CCCCC2)O[C@@H]1CO)c1ccc2c(c1)OCO2`, the rescue of ATP level is -0.462%.

For `CCC(=O)Nc1ccccc1N1CCN(S(C)(=O)=O)CC1`, the rescue of ATP level was 5.38%.

`CO[C@@H]1CN(C)C(=O)c2cc(NC(=O)c3cccc(F)c3)ccc2OC[C@H](C)N(C)C[C@@H]1C`: the rescue of ATP level was 6.21%.

Take `CNC(=O)C[C@H]1CC[C@H]2[C@H](COc3ccc(NC(=O)Nc4ccc(F)cc4)cc3C(=O)N2C)O1`: the rescue of ATP level is 17.2%.

`CCOCCCN1C(=O)C2C(C(=O)Nc3ccc(OCC)cc3)C3C=CC2(O3)C1C(=O)NC1CCCCC1` (centres undefined): the rescue of ATP level was 9.74%.

As to `C/C(=C\c1ccccc1)C1NC(=O)c2c(sc3c2CCCC3)N1` (centres undefined), the rescue of ATP level is -22.3%.

Consider `COc1ccc(NC(=O)CCCC(=O)c2ccccc2)cc1`, for which the rescue of ATP level is 4.33%.

On to `O=C(C[C@H]1C=C[C@H](NC(=O)NC2CCCCC2)[C@H](CO)O1)NCc1ccccc1`, for which the rescue of ATP level is 2.53%.

As for `CO[C@H]1CN(C)C(=O)c2ccc(NC(=O)C3CC3)cc2OC[C@@H](C)N(C)C[C@H]1C`, the rescue of ATP level is 2.87%.

Turning to `Cc1nn(Cc2ccccc2Cl)c(C)c1NC(=O)Cn1nc([N+](=O)[O-])c(Cl)c1C`, the rescue of ATP level was 13.1%.

Consider `COc1cc(NC(=O)COC(=O)c2cc(S(=O)(=O)N3CCOCC3)ccc2F)cc(OC)c1`, for which the rescue of ATP level is 117% (active).

As for `CC(=O)C1=C(O)C(=O)N(c2ccc(Br)cc2)C1c1ccc([N+](=O)[O-])cc1` (centres undefined), the rescue of ATP level is 4.28%.

`C=CCNC(=S)N/N=C/c1ccc(OCc2ccccc2)cc1`: the rescue of ATP level is 106% (active).

For `COc1ccc(NC(=O)Nc2cccc3c2O[C@H](CN(C)C(=O)Nc2cccc4ccccc24)[C@H](C)CN([C@H](C)CO)C3=O)cc1`, the rescue of ATP level is 60%.

Regarding `CC1(C)Cc2cccc(OCC(=O)Nc3nccs3)c2O1`, the rescue of ATP level was 0.639%.

Consider `CC(C)NC(=O)N(C)C[C@H]1Oc2ccc(N(C)C)cc2C(=O)N([C@@H](C)CO)C[C@H]1C`, for which the rescue of ATP level is 70.4% (active).

Take `O=C(C[C@H]1CC[C@@H]2NC[C@H](O)COC[C@H]2O1)NCCN1CCCCC1`: the rescue of ATP level was -1.01%.

As to `CNC[C@H]1Oc2cc(-c3cccnc3)ccc2S(=O)(=O)N([C@@H](C)CO)C[C@H]1C`, the rescue of ATP level is -14.4%.

Turning to `O=C(Nc1nnc(Cc2ccc(Cl)cc2)s1)c1cccnc1`, the rescue of ATP level is 0.36%.

With `Cc1ccc(O)c(CNc2nc3ccccc3[nH]2)c1`, the rescue of ATP level was 2.19%.

Regarding `C[C@@H]1CCCCO[C@H](CN(C)S(C)(=O)=O)[C@@H](C)CN([C@H](C)CO)C(=O)c2cc(NS(=O)(=O)c3ccc(Cl)cc3)ccc2O1`, the rescue of ATP level was -21.9%.

Regarding `CCc1ccc(N2CC(C(=O)N3CCCCCC3)CC2=O)cc1` (centres undefined), the rescue of ATP level is -5.19%.

For `CCOC(=O)c1c(NC(=O)CSc2nnc(CN3CCOCC3)n2C)sc2c1CCCC2`, the rescue of ATP level is -1.41%.

On to `COc1cccc(S(=O)(=O)N[C@H]2C=C[C@H](CC(=O)NC3Cc4ccccc4C3)O[C@@H]2CO)c1`, for which the rescue of ATP level was 4.32%.

In the case of `O=S(=O)(Cc1ccccc1)NCC[C@@H]1CC[C@@H](NS(=O)(=O)c2ccccc2)[C@@H](CO)O1`, the rescue of ATP level is 1.31%.

Take `O=C(Nc1cccc(Cl)c1)N[C@H]1CC[C@H](CCNC(=O)C2CCOCC2)O[C@H]1CO`: the rescue of ATP level was -25.3%.
